Test systems include DU-145 prostate; K-562 leukemia; MALME-3M melanoma; MDA-MB-231 breast; RXF 393 renal; SF-268 CNS; SF-295 CNS; SF-539 CNS; UACC-257 melanoma; M14 melanoma; HCT-15 colon; HT29 colon; SNB-75 CNS; SNB-19 CNS; U251 CNS; PC-3 prostate; SK-MEL-5 melanoma; UACC-62 melanoma; LOX IMVI melanoma; SK-MEL-28 melanoma.
Holding throughout (assay): NCI-60 one-dose screen, 48 h (100 = growth as untreated, 0 = no growth, -100 = all killed)
Common to all, as to settings: 10 µM unless noted

These results are taken from PubChem BioAssay (NCI).

About 83,000 compounds went through this panel and 20% of them were active in at least one assay; those are over-represented in the sample as a whole.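 Interpretation: 100, growth as untreated; towards 0, rising growth inhibition; 0, no net growth; 0 to -100, cell death. Compounds scoring below 10 were considered active.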 Values without a mark were called inactive. Activity calls are given as the source filed them.

With `CCN(CC)S(=O)(=O)c1ccc(-c2nc(C(Cl)Cl)nc3cc(-c4ccc(F)cc4)nn23)cc1`, the growth was 16% in the test on DU-145 prostate; 34.6% with K-562 leukemia; 57.6% in the test with MALME-3M melanoma; 1.34% (active) in the test with MDA-MB-231 breast; -30.2% (active) with RXF 393 renal; 48.5% in the test on SF-268 CNS. Moreover, the growth in the test with SF-295 CNS is 32.6%; in the test with SF-539 CNS, 18.4%; with UACC-257 melanoma, 67.7%; with M14 melanoma it was 47.1%; in the test with HCT-15 colon, 23.3%; with HT29 colon it was 4.77% (active). The growth is 56.5% with SNB-75 CNS; 40.2% in the test with SNB-19 CNS; 17.7% in the test on U251 CNS; 18.6% in the test with PC-3 prostate; 83.3% with SK-MEL-5 melanoma; 54.2% with UACC-62 melanoma. The growth in the test with LOX IMVI melanoma is 32%.

With `C=C(C)[C@@H]1CC[C@]2(C(=O)O)CC[C@]3(C)[C@H](CC[C@@H]4[C@@]5(C)C/C(=C/c6ccccn6)C(=O)C(C)(C)[C@@H]5CC[C@]43C)[C@@H]12`, the growth in the test on DU-145 prostate was 45.5%; in the test with K-562 leukemia, 29.3%; in the test on MALME-3M melanoma it was 72.5%; with MDA-MB-231 breast, 61.7%; with RXF 393 renal it was 62.1%; in the test on SF-268 CNS it was 51.5%. The growth with SF-295 CNS is 34%; in the test on SF-539 CNS it was 46.8%; in the test on UACC-257 melanoma, 46.5%; with M14 melanoma, 59%; in the test on HCT-15 colon it was 18.9%; with HT29 colon, 40.8%. The growth was 61.1% with SNB-75 CNS; 50.3% with SNB-19 CNS; 27.9% in the test on U251 CNS; 28.4% in the test on PC-3 prostate; 31.8% in the test on SK-MEL-5 melanoma; 40.1% with UACC-62 melanoma. Moreover, the growth with LOX IMVI melanoma is 34.6%.

For `O=C(Nc1cc(C(F)(F)F)cc(C(F)(F)F)c1)Nc1ccc2oc(=O)ccc2c1`, the growth with DU-145 prostate is 18.3%; with K-562 leukemia, 13.7%; in the test on MALME-3M melanoma, -26.4% (active); with MDA-MB-231 breast, -9.24% (active); with RXF 393 renal it was 39.7%; in the test on SF-268 CNS, 21.1%. The growth is 0.342% (active) with SF-295 CNS; 21.4% in the test with SF-539 CNS; 1.17% (active) in the test on UACC-257 melanoma; 18.1% with M14 melanoma; 10.5% in the test on HCT-15 colon; 10.5% in the test on HT29 colon. The growth with SNB-75 CNS is 15.1%; in the test with SNB-19 CNS, 13.6%; in the test with U251 CNS it was 14.6%; in the test on PC-3 prostate, 3.96% (active); in the test on SK-MEL-5 melanoma it was -90.6% (active); with UACC-62 melanoma it was 14%. Also, in the test on LOX IMVI melanoma, the growth was -43.1% (active).

For the compound `CC1=C(C)C(=O)C(Nc2ccc(C)c(C)c2)=C(Br)C1=O`, the growth with DU-145 prostate was 109%; with K-562 leukemia it was -2.41% (active); with MALME-3M melanoma it was 114%; in the test with MDA-MB-231 breast it was 65.1%; in the test with RXF 393 renal, 87.9%; in the test on SF-268 CNS, 98.4%. The growth was 92.9% with SF-295 CNS; 98.9% in the test with SF-539 CNS; 98.5% in the test on UACC-257 melanoma; 96.5% in the test on M14 melanoma; 92.3% with HCT-15 colon; 107% in the test on HT29 colon. In addition, the growth in the test on SNB-75 CNS was 73.2%; in the test on SNB-19 CNS, 97.4%; in the test with U251 CNS it was 102%; in the test on PC-3 prostate, 85%; in the test on SK-MEL-5 melanoma, 89.1%; with UACC-62 melanoma, 96.4%. Also, the growth in the test with LOX IMVI melanoma is -54.6% (active).

As to `CN1CCN(c2ccc(Nc3nc(NCCCNS(=O)(=O)c4cccc(F)c4)c4sccc4n3)cc2)CC1`, the growth in the test on DU-145 prostate is 43.4%; in the test on K-562 leukemia it was 12.5%; with MALME-3M melanoma, -83.6% (active); in the test with MDA-MB-231 breast, 36.1%; in the test with RXF 393 renal, -71.4% (active); in the test on SF-268 CNS it was 44.2%. Further, the growth is 6.24% (active) in the test with SF-295 CNS; -80.4% (active) with SF-539 CNS; -64% (active) with UACC-257 melanoma; -62.2% (active) with M14 melanoma; 17.3% in the test with HCT-15 colon; -68.7% (active) in the test with HT29 colon. For the same compound, the growth was 82.1% in the test on SNB-75 CNS; 48.7% in the test with SNB-19 CNS; 6.85% (active) in the test with U251 CNS; 63.1% in the test with PC-3 prostate; -77.6% (active) in the test with SK-MEL-5 melanoma; 0.267% (active) in the test on UACC-62 melanoma.

In the case of `N#Cc1c(-c2ccc(Br)cc2)cc(-c2c[nH]c3ccccc23)nc1N`, the growth in the test on DU-145 prostate was 70%; in the test with K-562 leukemia, 18.6%; in the test with MALME-3M melanoma it was 73.9%; in the test on MDA-MB-231 breast, 46%; with RXF 393 renal, 25.9%; in the test on SF-268 CNS it was 56.9%. Moreover, the growth was 52.4% in the test on SF-295 CNS; 43% in the test on SF-539 CNS; 94.4% in the test on UACC-257 melanoma; 44.6% in the test with M14 melanoma; 16.8% in the test on HCT-15 colon; 27.4% in the test with HT29 colon. Further, the growth with SNB-75 CNS is 37.9%; in the test on SNB-19 CNS, 66.1%; with U251 CNS, 52.6%; with PC-3 prostate, 55.2%; with SK-MEL-5 melanoma, 58.9%; in the test on UACC-62 melanoma, 64.9%. The growth is 28.7% with LOX IMVI melanoma and 59.3% with SK-MEL-28 melanoma.

Take `CCCCN1C(=O)/C(=c2\sc3n(c2=O)C2C(NN=3)N(CC)C(=O)N2CC)c2cccc(C)c21` (configuration not stated): the growth in the test with DU-145 prostate was 37.6%; in the test with K-562 leukemia, 15%; in the test on MALME-3M melanoma, 54.5%; with MDA-MB-231 breast, 60%; with RXF 393 renal it was 11.9%; in the test with SF-268 CNS, 56.2%. Also, the growth with SF-295 CNS was 29.1%; in the test on SF-539 CNS it was -7.82% (active); with UACC-257 melanoma it was 89.4%; in the test on M14 melanoma, 27%; with HCT-15 colon, 14.9%; in the test on HT29 colon, 16.5%. For the same compound, the growth in the test with SNB-75 CNS is 14.1%; with SNB-19 CNS, 39.4%; with U251 CNS, 39.1%; in the test with PC-3 prostate it was 34.4%; with SK-MEL-5 melanoma it was 29.6%; in the test on UACC-62 melanoma, 38.7%. Besides, the growth in the test on LOX IMVI melanoma was 42.4%.

As to `CN1CCN(c2ccc(Nc3nc(NCCNC(=O)c4ccccc4)c4sccc4n3)cc2)CC1`, the growth was 79.4% in the test with DU-145 prostate; 8.82% (active) with K-562 leukemia; 30.6% with MALME-3M melanoma; 54.3% in the test on MDA-MB-231 breast; 33.8% in the test on RXF 393 renal; 64.6% in the test on SF-268 CNS. Besides, the growth in the test with SF-295 CNS was 76.9%; with SF-539 CNS it was -75.4% (active); in the test on UACC-257 melanoma it was 33.3%; in the test with M14 melanoma, 27.8%; in the test on HCT-15 colon, 20.7%; with HT29 colon, 4.23% (active). Also, the growth with SNB-75 CNS is 81%; with SNB-19 CNS, 88.4%; in the test on U251 CNS, 18.3%; in the test with PC-3 prostate it was 61.8%; in the test with SK-MEL-5 melanoma, 21.3%; with UACC-62 melanoma it was 53%. Besides, the growth in the test on LOX IMVI melanoma was 5.15% (active).
